Test results: PubChem BioAssay (NCI)
Compounds without any hit were thinned out: in the full panel of roughly 83,000, 20% have a hit.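 Activity criterion: percent growth below 10, measured after cells in 96-well plates were exposed to a single compound concentration for 48 hours.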 Activity calls are given as the source filed them.

Tests used:
Assay in all cases: NCI-60 one-dose screen, 48 h (100 = growth as untreated, 0 = no growth, -100 = all killed)
Conditions in all cases: 10 µM unless noted
HCT-15 colon = tested on: HCT-15 colon
HT29 colon = tested on: HT29 colon
SNB-19 CNS = tested on: SNB-19 CNS
U251 CNS = tested on: U251 CNS
PC-3 prostate = tested on: PC-3 prostate
SK-MEL-5 melanoma = tested on: SK-MEL-5 melanoma
UACC-62 melanoma = tested on: UACC-62 melanoma
LOX IMVI melanoma = tested on: LOX IMVI melanoma
SK-MEL-28 melanoma = tested on: SK-MEL-28 melanoma
EKVX NSCLC = tested on: EKVX NSCLC
SN12C renal = tested on: SN12C renal
UO-31 renal = tested on: UO-31 renal
TK-10 renal = tested on: TK-10 renal
ACHN renal = tested on: ACHN renal
CAKI-1 renal = tested on: CAKI-1 renal
A498 renal = tested on: A498 renal
CCRF-CEM leukemia = tested on: CCRF-CEM leukemia
MOLT-4 leukemia = tested on: MOLT-4 leukemia

Measured: growth

C=C1CCC2C(C)(CO)C(O)CCC2(C)C1C/C=C1/C(=O)OCC1Oc1ccccc1C (configuration not stated)
active: LOX IMVI melanoma 2.56%
inactive: HCT-15 colon 55.9% | HT29 colon 42.8% | SNB-19 CNS 83.4% | U251 CNS 88.4% | PC-3 prostate 86.3% | SK-MEL-5 melanoma 93.6% | UACC-62 melanoma 77.3% | SK-MEL-28 melanoma 98% | EKVX NSCLC 101% | SN12C renal 85.9% | UO-31 renal 93% | TK-10 renal 136% | ACHN renal 91.6% | CAKI-1 renal 95.8% | A498 renal 108% | CCRF-CEM leukemia 20.3% | MOLT-4 leukemia 92.5%

COc1ccc(-c2[nH]nc(N)c2-c2cc(OC)c3c(c2)OCO3)cc1
inactive: HCT-15 colon 46% | HT29 colon 26% | SNB-19 CNS 68.8% | U251 CNS 54.7% | PC-3 prostate 93.7% | SK-MEL-5 melanoma 54.2% | UACC-62 melanoma 37.2% | LOX IMVI melanoma 56.5% | SK-MEL-28 melanoma 60% | EKVX NSCLC 72.9% | SN12C renal 52% | UO-31 renal 68.1% | ACHN renal 73.8% | CAKI-1 renal 53.4% | A498 renal 43.2% | MOLT-4 leukemia 25.7%

COc1cc(Nc2ncccc2C(=O)NCc2cn(Cc3cccc(Oc4ccccc4)c3)nn2)cc(OC)c1
active: HT29 colon 8.47%
inactive: HCT-15 colon 32.9% | SNB-19 CNS 59.9% | U251 CNS 34.7% | PC-3 prostate 57.2% | SK-MEL-5 melanoma 19.5% | UACC-62 melanoma 32.7% | LOX IMVI melanoma 43.6% | SK-MEL-28 melanoma 67% | EKVX NSCLC 46.2% | SN12C renal 42.9% | UO-31 renal 49.8% | ACHN renal 53.6% | CAKI-1 renal 36.9% | A498 renal 24.2%

COc1cc(C(=O)/C=C/c2ccc3nc(-c4cc(F)cc(F)c4)sc3c2)cc(OC)c1OC
inactive: HCT-15 colon 99.5% | HT29 colon 95.9% | SNB-19 CNS 98.3% | U251 CNS 92.5% | PC-3 prostate 95.1% | SK-MEL-5 melanoma 118% | UACC-62 melanoma 95.6% | LOX IMVI melanoma 94.9% | SK-MEL-28 melanoma 106% | EKVX NSCLC 110% | SN12C renal 93% | UO-31 renal 88.8% | TK-10 renal 100% | ACHN renal 88.1% | CAKI-1 renal 104% | A498 renal 98.1% | MOLT-4 leukemia 103%

COc1cc(NC(=O)SC2=NCCS2)cc(OC)c1
inactive: HCT-15 colon 105% | HT29 colon 103% | SNB-19 CNS 90.5% | U251 CNS 97.7% | PC-3 prostate 93.6% | SK-MEL-5 melanoma 98.1% | UACC-62 melanoma 88.9% | LOX IMVI melanoma 98.3% | SK-MEL-28 melanoma 98.5% | EKVX NSCLC 113% | SN12C renal 91.8% | UO-31 renal 93.6% | TK-10 renal 126% | ACHN renal 102% | CAKI-1 renal 108% | A498 renal 90.3% | CCRF-CEM leukemia 99.5% | MOLT-4 leukemia 110%

C=C1CCC[C@]2(C)CCC[C@H](C)[C@@H](OC(C)=O)[C@@H]3OC(=O)C(=C)[C@@H]3C[C@H]1O2
inactive: HCT-15 colon 65.9% | HT29 colon 67.8% | SNB-19 CNS 88.9% | U251 CNS 72.5% | PC-3 prostate 53% | SK-MEL-5 melanoma 72.7% | UACC-62 melanoma 58% | LOX IMVI melanoma 72.2% | SK-MEL-28 melanoma 95.2% | EKVX NSCLC 77.3% | SN12C renal 68.5% | UO-31 renal 87.1% | TK-10 renal 109% | ACHN renal 80.1% | CAKI-1 renal 69.4% | A498 renal 68.7% | MOLT-4 leukemia 64%

Cc1ccc(S(=O)(=O)n2cc(C(=O)C(=O)Nc3ccncc3)c3ccccc32)cc1
active: HT29 colon 6.07%
inactive: HCT-15 colon 24.9% | SNB-19 CNS 45.7% | U251 CNS 33.7% | PC-3 prostate 55.1% | SK-MEL-5 melanoma 11.2% | UACC-62 melanoma 32.4% | LOX IMVI melanoma 45.2% | SK-MEL-28 melanoma 52% | EKVX NSCLC 55.8% | SN12C renal 39.8% | UO-31 renal 43.1% | TK-10 renal 87.9% | ACHN renal 52.3% | CAKI-1 renal 42.1% | A498 renal 74.1% | MOLT-4 leukemia 50.7%

COc1ccc(-c2cc(-c3ccccc3)nc(SCCCC(=O)NO)n2)cc1OC
inactive: HCT-15 colon 16.5% | HT29 colon 15.1% | SNB-19 CNS 20% | PC-3 prostate 13% | SK-MEL-28 melanoma 21.5% | SN12C renal 13.8%
active: U251 CNS 1.87% | SK-MEL-5 melanoma -69.8% | UACC-62 melanoma -22.3% | LOX IMVI melanoma -61.6% | EKVX NSCLC 8.24% | UO-31 renal -39.6% | TK-10 renal 4.89% | ACHN renal -0.775% | CAKI-1 renal -37.9% | A498 renal -24.9% | CCRF-CEM leukemia 6.42% | MOLT-4 leukemia 2.96%

Cc1ccc2[nH]c(=O)c3c(c2c1)Oc1ncn2nc(-c4ccco4)nc2c1C3c1ccc(Cl)cc1 (configuration not stated)
inactive: HCT-15 colon 91.6% | HT29 colon 101% | SNB-19 CNS 88.2% | U251 CNS 97.7% | PC-3 prostate 93.7% | SK-MEL-5 melanoma 99% | UACC-62 melanoma 101% | LOX IMVI melanoma 90.4% | SK-MEL-28 melanoma 103% | EKVX NSCLC 90.9% | SN12C renal 96.2% | UO-31 renal 84.9% | TK-10 renal 107% | ACHN renal 94.6% | CAKI-1 renal 91.9% | A498 renal 96.8% | CCRF-CEM leukemia 97.4% | MOLT-4 leukemia 103%

O=C(Nc1ccncc1)C(=O)c1cn(S(=O)(=O)c2ccc(Cl)cc2)c2ccccc12
inactive: HCT-15 colon 26.6% | SNB-19 CNS 44.7% | U251 CNS 31.3% | PC-3 prostate 41.7% | SK-MEL-5 melanoma 17.1% | UACC-62 melanoma 30.7% | LOX IMVI melanoma 42.8% | SK-MEL-28 melanoma 46.4% | EKVX NSCLC 53.5% | SN12C renal 34% | UO-31 renal 42.1% | TK-10 renal 81.9% | ACHN renal 52.8% | A498 renal 53.6% | MOLT-4 leukemia 48%
active: HT29 colon 2.91%

CCN(CC)CCOc1ccc(/C(=C(/C)c2ccccc2)c2ccc(OC(C)=O)cc2)cc1
inactive: HCT-15 colon 80.2% | HT29 colon 67.2% | SNB-19 CNS 107% | U251 CNS 103% | PC-3 prostate 96.9% | SK-MEL-5 melanoma 100% | UACC-62 melanoma 103% | LOX IMVI melanoma 102% | SK-MEL-28 melanoma 105% | EKVX NSCLC 95.6% | UO-31 renal 80.4% | TK-10 renal 111% | ACHN renal 111% | CAKI-1 renal 90.8% | A498 renal 73.6% | CCRF-CEM leukemia 94.3% | MOLT-4 leukemia 106%

COc1cccc(/C=C/C(=O)Nc2cc(OC)c3c(c2)OCO3)c1
inactive: HCT-15 colon 101% | HT29 colon 92.1% | SNB-19 CNS 96.7% | U251 CNS 91.3% | PC-3 prostate 97.8% | SK-MEL-5 melanoma 94.1% | UACC-62 melanoma 92% | LOX IMVI melanoma 95.8% | SK-MEL-28 melanoma 114% | EKVX NSCLC 92.4% | SN12C renal 93.8% | UO-31 renal 101% | ACHN renal 102% | CAKI-1 renal 93.7% | A498 renal 69.5% | MOLT-4 leukemia 89.5%

COc1ccc(-c2cc3c(OC)c(OC)c(OC)cc3oc2=O)cc1
inactive: HCT-15 colon 37.9% | HT29 colon 12% | SNB-19 CNS 65.8% | U251 CNS 40.6% | PC-3 prostate 62.1% | SK-MEL-5 melanoma 14.4% | UACC-62 melanoma 40.2% | LOX IMVI melanoma 46.8% | SK-MEL-28 melanoma 67.5% | EKVX NSCLC 64.3% | SN12C renal 56.4% | UO-31 renal 77.9% | TK-10 renal 85% | ACHN renal 66.8% | CAKI-1 renal 57.1% | A498 renal 34.2% | MOLT-4 leukemia 64.7%

O=C(Nc1ccc2c(c1)OCCO2)C(=O)c1c[nH]c2ccccc12
inactive: HCT-15 colon 33.5% | SNB-19 CNS 46.9% | U251 CNS 34% | PC-3 prostate 28.9% | SK-MEL-5 melanoma 29.7% | UACC-62 melanoma 33.1% | LOX IMVI melanoma 36.1% | SK-MEL-28 melanoma 53% | EKVX NSCLC 52.9% | SN12C renal 42.4% | UO-31 renal 50.9% | TK-10 renal 75.1% | ACHN renal 57.4% | CAKI-1 renal 49.7% | A498 renal 26.3% | MOLT-4 leukemia 16.8%
active: HT29 colon 4.06%

O=C(O)c1nc(-c2ccccc2)oc1N1CCOCC1
inactive: HCT-15 colon 101% | HT29 colon 108% | SNB-19 CNS 92.3% | U251 CNS 90.9% | PC-3 prostate 100% | SK-MEL-5 melanoma 105% | UACC-62 melanoma 85.2% | LOX IMVI melanoma 108% | SK-MEL-28 melanoma 98.7% | EKVX NSCLC 104% | SN12C renal 99% | UO-31 renal 81.6% | TK-10 renal 91.9% | ACHN renal 101% | CAKI-1 renal 92.2% | A498 renal 114% | CCRF-CEM leukemia 107% | MOLT-4 leukemia 105%

COc1ccc(-c2c(N)n[nH]c2-c2cc(OC)c(OC)c(OC)c2)cc1
active: HT29 colon 4.25% | SK-MEL-5 melanoma 0.844% | A498 renal -3.53%
inactive: HCT-15 colon 24.6% | SNB-19 CNS 35.9% | U251 CNS 23.5% | PC-3 prostate 40.9% | UACC-62 melanoma 25.7% | LOX IMVI melanoma 43.2% | SK-MEL-28 melanoma 50.4% | EKVX NSCLC 48% | SN12C renal 38.5% | UO-31 renal 27.3% | TK-10 renal 59.8% | ACHN renal 40% | CAKI-1 renal 57% | MOLT-4 leukemia 25.4%

CC(=O)Oc1csc(N(C(C)=O)c2cc(C(=O)O)cc(C(=O)O)c2)n1
inactive: HCT-15 colon 92.8% | HT29 colon 104% | SNB-19 CNS 97.2% | U251 CNS 88.5% | SK-MEL-5 melanoma 94% | UACC-62 melanoma 94.2% | LOX IMVI melanoma 90.2% | SK-MEL-28 melanoma 106% | EKVX NSCLC 76.2% | SN12C renal 98.8% | UO-31 renal 92.7% | TK-10 renal 105% | ACHN renal 104% | CAKI-1 renal 101% | A498 renal 70.5% | MOLT-4 leukemia 109%
active: PC-3 prostate -100% | CCRF-CEM leukemia 1.74%

COc1cc(/C=C/C(=O)/C=C/c2cc(OC)c3c(c2)OCO3)cc2c1OCO2
active: HT29 colon 6.92%
inactive: HCT-15 colon 69.1% | SNB-19 CNS 80.3% | U251 CNS 45.1% | PC-3 prostate 83.7% | SK-MEL-5 melanoma 80.9% | UACC-62 melanoma 75.1% | LOX IMVI melanoma 54% | SK-MEL-28 melanoma 119% | EKVX NSCLC 95.9% | SN12C renal 85.4% | UO-31 renal 88.1% | TK-10 renal 136% | ACHN renal 102% | CAKI-1 renal 92.6% | A498 renal 117% | MOLT-4 leukemia 91.2%
